45 compounds from article PMC4336329 (PLoS ONE, 2015) can be followed below.

Structures are written as SMILES. About 14,000 (4.5%) of roughly 310,000 compounds showed an effect of 50% or more. Effects have a minus sign here. The entries come from a sample that favours strong results as a whole.
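Note: peak tail current of the secondary pulse compared with the same well before compound.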

human ether-à-go-go-related gene (hERG) potassium channel, sequence (Q12809 whole entry, looked up): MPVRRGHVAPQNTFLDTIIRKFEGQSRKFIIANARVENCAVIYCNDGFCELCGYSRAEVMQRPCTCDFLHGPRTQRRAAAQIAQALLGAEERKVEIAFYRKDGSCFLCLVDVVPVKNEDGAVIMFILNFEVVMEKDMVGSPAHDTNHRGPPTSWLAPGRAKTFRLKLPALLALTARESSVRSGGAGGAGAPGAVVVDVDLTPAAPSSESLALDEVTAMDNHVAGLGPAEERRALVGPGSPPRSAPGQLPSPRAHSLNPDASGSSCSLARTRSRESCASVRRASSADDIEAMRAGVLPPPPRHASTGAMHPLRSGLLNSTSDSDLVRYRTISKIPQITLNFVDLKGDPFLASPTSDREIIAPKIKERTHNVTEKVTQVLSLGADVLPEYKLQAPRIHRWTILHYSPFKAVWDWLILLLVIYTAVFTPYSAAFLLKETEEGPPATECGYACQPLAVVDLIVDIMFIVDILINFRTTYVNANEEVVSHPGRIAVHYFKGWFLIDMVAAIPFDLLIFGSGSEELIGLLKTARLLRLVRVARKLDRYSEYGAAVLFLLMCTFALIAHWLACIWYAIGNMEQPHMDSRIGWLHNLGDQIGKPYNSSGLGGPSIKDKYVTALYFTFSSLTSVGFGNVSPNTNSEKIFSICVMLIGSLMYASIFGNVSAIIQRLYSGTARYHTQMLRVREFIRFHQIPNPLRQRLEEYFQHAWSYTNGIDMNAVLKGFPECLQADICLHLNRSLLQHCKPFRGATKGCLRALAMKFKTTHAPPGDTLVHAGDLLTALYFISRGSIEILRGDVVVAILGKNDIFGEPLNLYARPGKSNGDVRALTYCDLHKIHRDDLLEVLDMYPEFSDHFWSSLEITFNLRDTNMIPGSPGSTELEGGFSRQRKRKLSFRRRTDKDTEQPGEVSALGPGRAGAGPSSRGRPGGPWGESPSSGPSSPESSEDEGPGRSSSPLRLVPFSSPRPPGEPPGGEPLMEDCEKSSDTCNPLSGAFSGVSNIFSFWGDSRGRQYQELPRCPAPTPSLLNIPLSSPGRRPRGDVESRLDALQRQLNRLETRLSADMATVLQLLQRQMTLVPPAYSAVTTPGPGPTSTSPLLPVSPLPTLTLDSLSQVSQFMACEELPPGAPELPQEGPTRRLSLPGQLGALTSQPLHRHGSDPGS

The experiment has as its target human ether-à-go-go-related gene (hERG) potassium channel (human, UniProt Q12809). The experiment in a line: primary screen, population patch clamp on CHO cells stably expressing hERG; higher = less effect of the substance. As to the method: Briefly, Chinese hamster ovary (CHO) cells stably expressing the hERG channel were dislodged from tissue culture flasks and dispensed into PPC plates. […] During the recording, background leak currents were estimated by a 100 ms step to -80 mV from an initial holding potential of -70 mV and subtracted from the subsequent current measurement. The campaign was conducted in two phases using slight differences in recording protocol. In the first phase, the initial voltage pulse used a 100 ms step to -30 mV from a holding potential of -70 mV, a 2 s conditioning step to +25 mV, and a 2 s test step to -30 mV. During the second phase of the screen, the potential during the conditioning step was raised to +45 mV. In both phases of the campaign, a secondary voltage pulse was applied using the same parameters as the second phase initial pulse. The initial and secondary pulses were applied in the absence of compound, and upon application of 1 μM and 10 μM test concentrations. […]
Regarding `Cc1ccc(-c2nnc(N3CCN(C(=O)COc4cccc(C)c4)CC3)c3ccccc23)cc1`, the “hERG current change (%, negative = inhibition) at 10uM” value was -54.6%.

For `O=C(C1CCN(Cc2ccccc2O)CC1)N1CCN(Cc2ccc3c(c2)OCO3)CC1`, the “hERG current change (%, negative = inhibition) at 10uM” value worked out at -23%. With `Fc1ccc(-c2cc(C(F)(F)F)n3ncnc3n2)cc1` the figure was 26.8%; with `CCOC(=O)CC(NS(=O)(=O)Cc1ccccc1)c1ccc(C)cc1` (stereo not drawn), -5.46%. On to `O=C(COC(=O)c1cc(S(=O)(=O)N2CCCCC2)ccc1N1CCOCC1)NCCc1ccc(F)cc1`, for which the “hERG current change (%, negative = inhibition) at 10uM” value was -25.5%. `O=C(/C=C/c1ccc(S(=O)(=O)N2CCOCC2)cc1)N1CCN(c2ccc(F)cc2)CC1`: the “hERG current change (%, negative = inhibition) at 10uM” value was determined as -25.6%. `CCn1cc(C(=O)N2CCN(c3ccccn3)CC2)c(=O)c2cc(S(=O)(=O)N(C)C3CCCCC3)ccc21`: the “hERG current change (%, negative = inhibition) at 10uM” value is listed as -63.1%. As for `CC1CCC(NC(=O)c2ccc3snnc3c2)CC1` (stereo not drawn), the “hERG current change (%, negative = inhibition) at 10uM” value was determined as 21.3%.

As to `O=C(COC(=O)c1ccc(O)cc1)NCC1COc2ccccc2O1` (stereo not drawn), the “hERG current change (%, negative = inhibition) at 10uM” value is reported as -3.35%. With `COc1ccc(NC(=O)CCN2CCN(S(=O)(=O)c3ccc(Cl)cc3)CC2)cc1` the figure was -27.1%; with `CCOC(=O)c1cnc2c(C)cccc2c1NCc1ccco1`, -67.9%; with `COc1ccc(CCN(C)C(=O)C2CCN(Cc3ccccc3)CC2)cc1OC.O=C(O)C(=O)O`, 3.36%.

Regarding `COc1cc(/C=C(/NC(=O)c2ccccc2)C(=O)Nc2cccc(O)c2)c([N+](=O)[O-])cc1OC`, the “hERG current change (%, negative = inhibition) at 10uM” value was 0.394%. As for `COc1ccccc1-c1nc2n(n1)C(c1cccs1)C(C(=O)Nc1cccnc1)=C(C)N2` (stereo not drawn), the “hERG current change (%, negative = inhibition) at 10uM” value was -31.7%.

Turning to `Cc1cc(=O)oc2cc(OCC(=O)N3CCN(c4ccccc4)CC3)ccc12`, the “hERG current change (%, negative = inhibition) at 10uM” value stood at -36.6%. With `COc1cc2c(cc1OC)CN(C(=O)c1ccc(OC)c([N+](=O)[O-])c1)CC2`, the “hERG current change (%, negative = inhibition) at 10uM” value is 4.43%. With `O=C(NCCCN1CCN(c2ccccc2)CC1)Nc1ccccc1C(F)(F)F`, the “hERG current change (%, negative = inhibition) at 10uM” value is given as -49.3%.

Turning to `COc1ccc2nc(C)cc(N3CCN(S(=O)(=O)c4ccccc4F)CC3)c2c1`, the “hERG current change (%, negative = inhibition) at 10uM” value is listed as -75.9%. With `CCc1ccc(CN2CCC(N3CCC(C(=O)N4CCCC4)CC3)CC2)o1` the figure was -70%. With `O=P(COCCO)(c1ccccc1)c1ccccc1`, the “hERG current change (%, negative = inhibition) at 10uM” value is recorded as -4.96%. With `CSc1ncc(Cl)c(C(=O)Nc2cc(C)ccc2C)n1`, the “hERG current change (%, negative = inhibition) at 10uM” value amounted to 16.1%. On to `CCCn1c(=N)n(CC(=O)c2cccs2)c2ccccc21`, for which the “hERG current change (%, negative = inhibition) at 10uM” value was determined as -22%. Next, `COc1cccc(C(=O)NC2CCN(CC(=O)Nc3cccc(C)c3C)CC2)c1`: 32.2%.

Turning to `Cc1cc(C)n(C(=O)Cn2nc(C)c(Br)c2C)n1`, the “hERG current change (%, negative = inhibition) at 10uM” value is given as 14%. With `Cc1nc(CCNC(=O)CC2C(=O)NCCN2Cc2ccoc2)nc2c1CCCC2` (stereo not drawn) the figure was -36.7%. Consider `Cc1cccc(-c2cc3nc(C)cc(NCCCN(C)C)n3n2)c1`, for which the “hERG current change (%, negative = inhibition) at 10uM” value is reported as -38.1%. Take `Cc1cccc(OCC(O)CN2CCNCC2)c1.Cl` (stereo not drawn): the “hERG current change (%, negative = inhibition) at 10uM” value is 26.5%.

As for `Cc1ccccc1-n1c(C)c(C#N)c(=O)c(-[n+]2ccccc2)c1[S-]`, the “hERG current change (%, negative = inhibition) at 10uM” value is reported as 23.4%. `O=C(NCCN1CCOCC1)c1ccc2c(c1)N(Cc1ccccc1F)C(=O)c1ccccc1S2`: the “hERG current change (%, negative = inhibition) at 10uM” value is -27%.

For the compound `COc1ccc(C2=NS(=O)(=O)N(C)C(C(=O)N3CCOCC3)=C2)cc1OC`, the “hERG current change (%, negative = inhibition) at 10uM” value was -2.16%. Turning to `NC(CSCc1ccccc1Cl)C(=O)O` (stereo not drawn), the “hERG current change (%, negative = inhibition) at 10uM” value turned out to be 0.173%. As for `O=C(c1ccccc1F)N1CCN(c2ccc([N+](=O)[O-])cc2-n2cccc2)CC1`, the “hERG current change (%, negative = inhibition) at 10uM” value is given as -23.1%. Turning to `Brc1ccc(CN2C3=NCCCN3c3ccccc32)cc1.Cl`, the “hERG current change (%, negative = inhibition) at 10uM” value is listed as -74.2%. For `CCCCC/C=C/C1=CC(=O)C[C@H](c2ccc(Cl)cc2)C1`, the “hERG current change (%, negative = inhibition) at 10uM” value is on record as -47.4%.

In the case of `Cc1ccc(OCC(=O)Nc2ccc3c(c2)nc(CCN2CCN(C)CC2)n3C)cc1`, the “hERG current change (%, negative = inhibition) at 10uM” value is listed as -55.6%. With `CN1CCN(CCc2nc3cc(NC(=O)COc4ccc([N+](=O)[O-])cc4)ccc3n2C)CC1` the figure was 16.1%; with `Cc1sc2ncnc(N[C@@H](Cc3ccccc3)C(=O)O)c2c1C`, 14%. With `O=C(O)CC1c2ccccc2CCN1S(=O)(=O)c1ccccc1` (stereo not drawn) the figure was -1.51%; with `COc1ccc(N2CCN(CC(=O)c3ccccc3)CC2)cc1`, 11%; with `C[C@]12C=CC(=O)C=C1CC[C@H]1[C@@H]3C[C@@H](O)[C@](O)(C(=O)CO)[C@@]3(C)C[C@H](O)[C@@]12F`, 6.23%. Take `COc1ccccc1NC(=O)c1sc2nc(N3CCOCC3)c3c(c2c1N)CCCC3`: the “hERG current change (%, negative = inhibition) at 10uM” value was determined as 15.2%. With `COc1ccc(-c2c(S(=O)(=O)c3ccccc3)cnn2-c2ccccc2)cc1` the figure was -2.43%; with `CC(C(=O)Nc1ccccc1-c1ccccc1)N1CCN(C(=O)c2ccccc2)CC1` (stereo not drawn), -66.9%; with `CCN1CCN(C(=O)c2cc3sccc3n2CC(=O)c2ccccc2)CC1`, -45.5%. On to `CCOC(=O)C1(CCOc2ccccc2)CCN(Cc2cnc(C)s2)CC1`, for which the “hERG current change (%, negative = inhibition) at 10uM” value is recorded as -62.4%.
